Compounds with a hit are over-represented: about 6.8% of the library has one in this group of screens.
Pf Dd2 growth = P. falciparum Dd2 growth inhibitors, primary screen, SYBR Green fluorescence, single dose replicates. 72 h; hits give low values. activity change, % at 10 µM. actives 2.3% (n = 94,000). AID 1159554, 2015; in the data active = activity change below about -80%; inconclusive = no clear call, values can overlap the other calls
C diff growth = C. difficile growth inhibitors, primary screen, HTS; Clostridium difficile clinical isolate growth, OD600, 24 h; hits give low values; growth activity, negative = inhibition, % at 16 µg/mL (by protocol); actives 0.25% (n = 86,000); AID 1259249, 2017;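 active = mean growth activity at or below -80% and every replicate also at or below -80%; inconclusive = mean at or below -80% but some replicate above -80%; inactive = mean growth activity above -80%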
T cruzi growth-1 = T. cruzi intracellular proliferation inhibitors, primary screen, cell-based, beta-gal Tulahuen parasites, NIH3T3 host, luminescence; T. cruzi beta-gal in NIH3T3, GalScreen luminescence, 90 h; inhibition, % at 8.34 µM; actives 5.9% (n = 77,000); AID 624255, 2012;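 active = mean inhibition above about 93%, with at least 55% of replicates each passing it, limit read from the data, passing the limit was not always enough; inconclusive = only one of those two conditions holds; inactive = neither condition holds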
T cruzi growth-2 = T. cruzi intracellular proliferation inhibitors, confirmation, cell-based, NIH3T3 host, beta-gal parasite, luminescence, cherry-pick | shares compounds with T cruzi growth-1 | T. cruzi beta-gal in NIH3T3, GalScreen luminescence, 90 h | inhibition, % at 8.35 µM | actives 72% (n = 5,600);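 active = mean replicate inhibition above about 95% and at least 55% of replicates individually reaching it, limit read from the data; inconclusive = only one of the two criteria is met; inactive = neither criterion is met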
T cruzi growth-3 = inhibitors of intracellular T. cruzi replication, confirmation, NIH3T3 host cells, beta-gal parasites, cherry-pick, set 2. inhibition, % at 2.09 µM. T. cruzi beta-gal in NIH3T3, GalScreen luminescence, 90 h. AID 651740, 2012. actives 21% (n = 5,600). shares compounds with T cruzi growth-1;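 active = mean inhibition above about 95%, with at least 55% of replicates also reaching it, limit read from the data; inconclusive = meets just one of the two conditions; inactive = meets neither condition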
NIH3T3 tox = cytotoxicity in mouse NIH/3T3 fibroblasts, confirmation, cytotoxicity control for T. cruzi proliferation inhibitor project, cell-based, cherry-pick, single point; NIH/3T3 viability, CellTiter-Glo ATP luminescence, 90 h; actives 14% (n = 5,600); AID 651742, 2012; shares compounds with T cruzi growth-1; cytotoxicity (signal decrease), % at 8.35 µM;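 active = mean signal decrease across replicates above about 35% based on untreated-well scatter, with enough replicates individually passing, limit read from the data; inconclusive = no rule stated though some were filed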
NIH3T3 tox 2 = NIH/3T3 fibroblast cytotoxicity, confirmation, cytotoxicity control, cell-based, cherry-pick, single point, set 2 | shares compounds with T cruzi growth-1 | NIH/3T3 viability, CellTiter-Glo ATP luminescence, 90 h | actives 56% (n = 5,600) | inhibition, % at 24.9 µM;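 active = mean loss of cell viability signal at or above a set limit, and enough replicates individually reaching it; inconclusive = meets only the mean limit or only the replicate share; inactive = meets neither condition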
Large screens that a line does not name were inactive (follow-up assays come after a bar, where shown).

Cc1ccc(-c2ccc3c(c2)O[C@@H](CN(C)S(C)(=O)=O)[C@@H](C)CN([C@H](C)CO)S3(=O)=O)cc1	none
C[C@@H]1CCCCO[C@@H](CN(C)C)[C@@H](C)CN([C@@H](C)CO)C(=O)c2cc(NC(=O)Nc3cccc4ccccc34)ccc2O1	none (no result: Pf Dd2 growth)
CCOC(=O)[C@@H]1[C@@H]2C=C[C@]3(O2)[C@H](C(=O)NCc2ccccc2)N(CCCCCCO)C(=O)[C@@H]13	none (no result: Pf Dd2 growth, T cruzi growth-1)
O=C(Nc1ccccc1F)N1CCCCN2[C@H](C1)[C@H](c1ccc(C3=CCCC3)cc1)[C@@H]2CO	none
C[C@H](CO)N1C[C@H](C)[C@@H](CN(C)Cc2cccnc2)Oc2cc(C#CC3CCCC3)ccc2S1(=O)=O	T cruzi growth-1 96 | T cruzi growth-2 102 | T cruzi growth-3 109 | NIH3T3 tox inactive | NIH3T3 tox 2 105
C[C@H](CO)N1C[C@H](C)[C@H](CN(C)S(=O)(=O)c2ccccc2)Oc2ccc(NC(=O)Nc3ccccc3)cc2C1=O	none
CCS(=O)(=O)N1CCCCN2[C@H](CO)[C@H](c3ccc(-c4cccc(C#N)c4)cc3)[C@H]2C1	T cruzi growth-1 128 | T cruzi growth-2 97 | T cruzi growth-3 inactive | NIH3T3 tox 53 | NIH3T3 tox 2 46
C[C@H](CO)N1C[C@H](C)[C@H](CN(C)C(=O)c2ccc(F)cc2)Oc2ncc(Br)cc2C1=O	none (no result: T cruzi growth-1)
C[C@H]1CN([C@@H](C)CO)S(=O)(=O)c2ccc(C#CC3CCCCC3)cc2O[C@@H]1CN(C)C(=O)Cc1ccncc1	none (no result: C diff growth)
COc1ccc(S(=O)(=O)N(C)C[C@H]2Oc3cc(C#CC4CC4)ccc3S(=O)(=O)N([C@@H](C)CO)C[C@@H]2C)cc1	T cruzi growth-1 102 | T cruzi growth-2 97 | T cruzi growth-3 inactive | NIH3T3 tox 53 | NIH3T3 tox 2 67
COc1ccc(NC(=O)Nc2ccc3c(c2)C(=O)N([C@@H](C)CO)C[C@@H](C)[C@@H](CN(C)S(=O)(=O)c2ccccc2)OCCCC[C@@H](C)O3)cc1	none
C[C@H]1CCCCO[C@H](CN(C)C(=O)c2ccncc2)[C@@H](C)CN([C@@H](C)CO)C(=O)c2cc(NC(=O)c3ccncc3)ccc2O1	none
CC(C)NC[C@H]1[C@@H](c2ccc(C3=CCCCC3)cc2)[C@@H](CO)N1C(=O)NC(C)C	T cruzi growth-1 inconclusive | T cruzi growth-2 101.7 | T cruzi growth-3 inactive | NIH3T3 tox 38.8 | NIH3T3 tox 2 103.7
C[C@@H]1CN([C@@H](C)CO)C(=O)c2cc(N(C)C)ccc2O[C@@H]1CN(C)S(=O)(=O)c1ccc(Cl)cc1	none (no result: T cruzi growth-1)
Cc1ccc(S(=O)(=O)N(C)C[C@H]2OCCCC[C@H](C)Oc3ccc(NS(=O)(=O)c4ccccc4)cc3C(=O)N([C@H](C)CO)C[C@@H]2C)cc1	none
C[C@H](CO)N1C[C@H](C)[C@H](CN(C)Cc2ccc(C(F)(F)F)cc2)Oc2c(NC(=O)Nc3ccc(C(F)(F)F)cc3)cccc2C1=O	T cruzi growth-1 101 | T cruzi growth-2 inconclusive | T cruzi growth-3 inactive | NIH3T3 tox inactive | NIH3T3 tox 2 75
C[C@H](CO)N1C[C@H](C)[C@@H](CN(C)Cc2ccncc2)Oc2cc(-c3ccncc3)ccc2S1(=O)=O	none
C[C@H](CO)N1C[C@H](C)[C@H](CN(C)S(=O)(=O)c2cccc(F)c2)Oc2ncc(-c3cc4ccccc4o3)cc2C1=O	none (no result: T cruzi growth-1)
COC(=O)C[C@H]1CC[C@H](NS(=O)(=O)c2ccccc2F)[C@H](CO)O1	none (no result: C diff growth)
C[C@@H]1CN([C@H](C)CO)S(=O)(=O)c2ccc(-c3ccncc3)cc2O[C@H]1CN(C)C(=O)C1CCC1	T cruzi growth-1 103 (no result: C diff growth) | T cruzi growth-2 inactive | T cruzi growth-3 inactive | NIH3T3 tox inactive | NIH3T3 tox 2 42
CCCNC(=O)N1[C@H](CO)[C@H](c2ccccc2)[C@@H]1C#N	none
CCC(=O)N1CCC2(CC1)CN(CC1CCOCC1)[C@H](CO)c1c2c2ccc(OC)cc2n1C	none (no result: T cruzi growth-1)
COc1ccccc1C#Cc1ccc([C@H]2[C@@H](C#N)N(C(=O)C3CC3)[C@@H]2CO)cc1	T cruzi growth-1 97 | T cruzi growth-2 101 | T cruzi growth-3 107 | NIH3T3 tox inactive | NIH3T3 tox 2 50
C[C@@H]1CN([C@H](C)CO)C(=O)Cc2cc(NC(=O)Cc3ccccc3)ccc2O[C@@H]1CN(C)C(=O)Nc1cccc2ccccc12	none
C[C@H]1CN([C@@H](C)CO)C(=O)c2cccc(NC(=O)Nc3ccc(C(F)(F)F)cc3)c2O[C@@H]1CN(C)Cc1ccc2c(c1)OCO2	none (no result: C diff growth)
COc1ccc(NC(=O)Nc2ccc3c(c2)C(=O)N([C@H](C)CO)C[C@H](C)[C@H](CN(C)S(=O)(=O)c2ccc(F)cc2)OCCCC[C@H](C)O3)cc1	T cruzi growth-1 inconclusive | T cruzi growth-2 102.6 | T cruzi growth-3 inactive | NIH3T3 tox inactive | NIH3T3 tox 2 inactive
Cc1cccc(-c2ccc([C@H]3[C@@H](CO)N4CCCCN(S(=O)(=O)c5ccccc5C)C[C@H]34)cc2)c1	none
Cc1ccccc1-c1ccc([C@H]2[C@@H](CO)N3CCCCN(C(=O)Nc4ccccc4)C[C@H]23)cc1	none
C[C@@H]1CCCCO[C@@H](CN(C)C(=O)Nc2ccc(C(F)(F)F)cc2)[C@@H](C)CN([C@H](C)CO)C(=O)c2cc(NS(C)(=O)=O)ccc2O1	none
COc1ccc(S(=O)(=O)N(C)C[C@H]2Oc3cc(C#CC4CCCCC4)ccc3S(=O)(=O)N([C@@H](C)CO)C[C@@H]2C)cc1	none (no result: C diff growth)
O=C(c1ccc(F)cc1)N1CCCCN2[C@@H](CO)[C@@H](c3ccc(-c4ccc(F)cc4)cc3)[C@@H]2C1	none
CC(C)NC(=O)Nc1cccc2c1O[C@@H](CN(C)Cc1ccc(C(F)(F)F)cc1)[C@H](C)CN([C@@H](C)CO)C2=O	none (no result: T cruzi growth-1)
C[C@H](CO)N1C[C@H](C)[C@H](CN(C)C(=O)CC2CC2)Oc2cc(C#CCN(C)C)ccc2S1(=O)=O	none
COc1ccc(NC(=O)Nc2ccc3c(c2)C(=O)N([C@@H](C)CO)C[C@H](C)[C@@H](CN(C)S(=O)(=O)c2ccccc2)OCCCC[C@@H](C)O3)cc1	none
C[C@@H]1CCCCO[C@@H](CN(C)C(=O)Nc2ccc(C(F)(F)F)cc2)[C@H](C)CN([C@@H](C)CO)C(=O)c2cc(NS(=O)(=O)c3ccccc3)ccc2O1	T cruzi growth-1 inconclusive | T cruzi growth-2 96.4 | T cruzi growth-3 113.3 | NIH3T3 tox inactive | NIH3T3 tox 2 inactive
C[C@H](CO)N1C[C@H](C)[C@H](CN(C)C(=O)Nc2ccc(C(F)(F)F)cc2)OCCCC[C@H](C)Oc2ccc(NS(C)(=O)=O)cc2C1=O	T cruzi growth-1 107.7 | T cruzi growth-2 106.7 | T cruzi growth-3 inactive | NIH3T3 tox inactive | NIH3T3 tox 2 inactive

Screening data from PubChem.
